Measurements reported in PubChem BioAssay.
Activity calls are given as the source filed them.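 The calls were made as follows, unless noted: active = inhibition above 20% together with a positive visual image hit; inconclusive = visual image hit but inhibition not above 20%; inactive = no visual image hit.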

How the values were obtained:
[1] = inhibitors of TNFa-induced NFkB p65 translocation, primary screen, imaging, HUVEC, MLSMR starter and 10KST1 sets (AID 438); details: HUVEC TNFa-induced p65 nuclear translocation; cell count: measured here: nuclei count (cytotoxicity indicator), at 2.08 µM; inhibition: at 2 µM, stronger effect = higher value, 0% TNFa-plus-vehicle, 100% no-TNFa wells;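 also: compound added about 3h40 before a 20 min TNFalpha stimulation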;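 as to inhibition: signal is the nuclear over cytoplasmic p65 intensity ratio per well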
[2] = endothelial E-selectin expression blockers – imaging, HUVEC, immunofluorescence, MLSMR starter and 10KST1 sets, primary screen (AID 487;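 active = visually confirmed hit in the image check and inhibition above 20%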;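 as to inhibition: signal is fraction of cell area covered by stained E-selectin grains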;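 as to nuclei count: 100% = median nuclei count of all wells on the same plate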); details: HUVEC TNFalpha-induced E-selectin immunofluorescence imaging, at 2 µM; inhibition: stronger effect = higher value; nuclei count: measured here: cell number, toxicity
[3] = Primary imaging screen for DUSP6 inhibitors that restore phospho-Erk in transfected HeLa cells, chemical complementation (AID 609;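 active = compounds giving at least 50% inhibition in the cell-based MKP-3 phosphatase rescue imaging test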;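 as to inhibition: phospho-Erk level distribution per well compared with pooled transfected vehicle control wells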); details: HeLa MKP-3 transfected, phospho-Erk imaging KS statistic, at 10 µM, cells stimulated with TPA for 15 min
[4] = target: Dual specificity protein phosphatase 6 (Homo sapiens) (UniProt Q16828); test: as above; details: HeLa MKP-3 transfected, phospho-Erk imaging KS statistic; at 10 µM; stronger effect = higher value; cells stimulated with TPA for 15 min
[5] = target: Voltage-gated potassium channel subunit beta-2 (Rattus norvegicus) (UniProt P62483); test: inhibitors of rat Kvbeta2 reductase activity – biochemical, NADPH fluorescence, primary screen (AID 622;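 active = fluorescence slope higher than the sample average by over 3 SD, cut at about -0.22 in these data, passing the limit was not always enough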;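 also: slope of raw intensity against log time taken from 70 to 1610 s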); details: recombinant KvBeta, 4-cyanobenzaldehyde reduction, at 10 µM, stronger effect = higher value
[6] = target: Voltage-gated potassium channel subunit beta-2 (Rattus norvegicus) (UniProt P62483); test: enhancers of rat Kvbeta2 NADPH turnover – biochemical, NADPH fluorescence, primary screen (AID 623;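 active = NADPH fluorescence slope more negative than the mean of all samples by about 3 SD, 99.7% confidence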;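 also: fluorescence intensity change per second fitted from 20 to 320 s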); details: Recombinant KvBeta, NADPH fluorescence decrease slope, 10 min; at 10 µM; stronger effect = lower value
[7] = target: Muscarinic acetylcholine receptor M4 (Homo sapiens) (UniProt P08173); test: M4-linked GIRK flux change, two-sided – cell-based, HEK293 M4/GIRK, thallium flux, BTC-AM, M4 allosteric agonist project, primary screen (AID 625;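 active = fluorescence slope after compound addition differing from the mean of all tested samples at 99.7% confidence, mostly higher but some lower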;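 also: thallium influx through GIRK channels coupled to M4 in HEK293 cells with BTC-AM dye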); details: at 10 µM, actives lie on both sides
[8] = inhibitors of larval lipid processing in zebrafish, primary screen, whole organism, PED6 fluorescence, gall bladder and intestine (AID 686;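 active = a full or partial loss of lipid-probe fluorescence in the fish gall bladder, intestine or both, judged by eye; inactive = no fluorescence loss, or compound toxic to the fish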;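 also: larvae 5 to 7 days old with five fish per well; signal comes from phospholipase A2 cleavage of quenched PED6 carried via bile; overnight exposure to compound and PED6 before scoring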); details: Zebrafish larvae PED6 lipid processing, fluorescence scoring; screened at 20 µM (by protocol)
[9] = loss of swimming-algae plug formation – whole organism, Chlamydomonas reinhardtii, WT vs cilia-less mutant, absorbance, 96-well, primary screen (AID 463189;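 active = inhibition at or above 50% relative to wild type and mutant plate controls; inactive = inhibition below 50%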;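 also: 0% = wild type cc124 cells in DMSO and 100% = ciliumless bld1 mutant cells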); details: Chlamydomonas reinhardtii gravitaxis, OD600 absorbance, 2 days; at 10 µM; stronger effect = higher value
[10] = reduction of polyQ htt aggregates in cells – imaging, exon1htt(103Q)mCFP cells, high-content imaging, primary screen (AID 483;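 active = visual image review flags a hit and inhibition of aggregation exceeds 20%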;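 also: compound exposure lasted 3 days before fixation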;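 as to nuclei count: percent of the per-plate median nuclei count of sample wells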); details: exon1htt(103Q)mCFP cell line, aggregate imaging, at 2 µM; inhibition of aggregation: stronger effect = higher value; nuclei count: measured here: cell count, toxicity
[11] = target: Alpha-2C adrenergic receptor (Homo sapiens) (UniProt P18825); test: compounds altering alpha2C-coupled GIRK flux – cell-based, HEK293 alpha2C/GIRK1/2, thallium flux, primary screen (AID 624;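 active = fluorescence slope after compound addition differing from the mean of all screened samples at 99.7% confidence, in either direction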;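 also: slope of fluorescence ratio to pre-addition baseline per second over 15 to 24 s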); details: thallium flux BTC fluorescence, at 10 µM, actives lie on both sides
[12] = blockers of RIG-like receptor reporter activation – cell-based, Sendai virus stimulus, luciferase, 10K MLSCN set, TLR/RLR signaling modifier project, primary screen (AID 602276;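 active = inhibition at or above 50% at 10 µM; inactive = inhibition below 50%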;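 also: firefly luciferase from ISG56 promoter only with Renilla not read in this screen; 0% = Sendai virus plus DMSO and 100% = medium plus DMSO without virus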); details: HEK293 RL24 IRF3 luciferase reporter, at 10 µM, stronger effect = higher value
[13] = TLR3 IRF3 reporter activation blockers – cell-based, poly I:C stimulus, luciferase, 10K MLSCN set, primary screen (AID 602277;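 active = inhibition of the reporter signal at or above 50%; inactive = inhibition below 50%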); details: HEK293-TLR3 RL24 IRF3 luciferase reporter, at 10 µM, stronger effect = higher value
[14] = measured here: cell density z-score
[15] = measured here: nuclear c-Myc green intensity z-score
[16] = measured here: nuclear pErk red intensity z-score, stronger effect = higher value

Chain of Alpha-2C adrenergic receptor (Homo sapiens) (P18825 whole entry, looked up): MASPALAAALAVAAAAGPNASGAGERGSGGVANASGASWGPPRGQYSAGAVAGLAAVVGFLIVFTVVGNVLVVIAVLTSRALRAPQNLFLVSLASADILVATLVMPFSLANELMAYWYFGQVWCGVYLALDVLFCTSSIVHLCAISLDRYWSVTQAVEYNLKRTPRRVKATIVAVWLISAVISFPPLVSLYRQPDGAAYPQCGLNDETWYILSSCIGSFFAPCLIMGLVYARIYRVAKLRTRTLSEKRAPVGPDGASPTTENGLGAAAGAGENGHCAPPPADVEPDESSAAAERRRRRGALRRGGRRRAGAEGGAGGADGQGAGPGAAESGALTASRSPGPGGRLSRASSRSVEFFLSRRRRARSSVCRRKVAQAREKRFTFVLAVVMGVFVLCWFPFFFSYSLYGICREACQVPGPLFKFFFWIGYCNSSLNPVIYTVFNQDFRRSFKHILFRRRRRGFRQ
Chain of Voltage-gated potassium channel subunit beta-2 (Rattus norvegicus) (P62483 whole entry, looked up): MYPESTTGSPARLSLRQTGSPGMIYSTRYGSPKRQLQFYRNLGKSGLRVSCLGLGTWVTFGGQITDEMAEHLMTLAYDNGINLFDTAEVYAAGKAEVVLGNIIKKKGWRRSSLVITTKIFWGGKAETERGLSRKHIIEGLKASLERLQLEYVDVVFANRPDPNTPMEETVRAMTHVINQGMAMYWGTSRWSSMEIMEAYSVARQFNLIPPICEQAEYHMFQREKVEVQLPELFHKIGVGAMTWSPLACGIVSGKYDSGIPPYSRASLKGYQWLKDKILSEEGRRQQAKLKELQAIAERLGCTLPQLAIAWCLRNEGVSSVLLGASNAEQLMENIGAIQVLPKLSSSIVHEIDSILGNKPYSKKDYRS
Chain of Muscarinic acetylcholine receptor M4 (Homo sapiens) (P08173 whole entry, looked up): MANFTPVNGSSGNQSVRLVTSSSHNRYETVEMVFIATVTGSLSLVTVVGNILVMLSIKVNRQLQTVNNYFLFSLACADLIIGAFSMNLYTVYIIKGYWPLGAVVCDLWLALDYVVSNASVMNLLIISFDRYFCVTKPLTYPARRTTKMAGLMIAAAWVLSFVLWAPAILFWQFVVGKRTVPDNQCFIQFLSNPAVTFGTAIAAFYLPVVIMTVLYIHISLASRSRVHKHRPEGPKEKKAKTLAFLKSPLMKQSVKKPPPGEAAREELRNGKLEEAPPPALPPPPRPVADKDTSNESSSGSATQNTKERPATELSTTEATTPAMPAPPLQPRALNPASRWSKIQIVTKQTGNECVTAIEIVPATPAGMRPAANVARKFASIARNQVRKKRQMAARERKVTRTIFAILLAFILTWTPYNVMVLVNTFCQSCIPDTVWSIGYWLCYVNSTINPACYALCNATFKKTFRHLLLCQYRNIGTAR
Chain of Dual specificity protein phosphatase 6 (Homo sapiens) (Q16828 whole entry, looked up): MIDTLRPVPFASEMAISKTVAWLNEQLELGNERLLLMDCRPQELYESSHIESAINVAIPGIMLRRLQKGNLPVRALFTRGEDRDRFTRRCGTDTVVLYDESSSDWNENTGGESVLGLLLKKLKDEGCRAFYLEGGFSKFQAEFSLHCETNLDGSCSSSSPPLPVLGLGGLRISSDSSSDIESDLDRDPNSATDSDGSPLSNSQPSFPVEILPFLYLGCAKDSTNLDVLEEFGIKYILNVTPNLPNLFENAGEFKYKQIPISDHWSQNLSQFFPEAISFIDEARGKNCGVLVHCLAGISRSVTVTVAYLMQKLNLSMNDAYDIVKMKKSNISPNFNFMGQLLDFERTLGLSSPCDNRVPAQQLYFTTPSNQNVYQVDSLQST

SMILES	cell count [1]	inhibition [1]	inhibition [2]	nuclei count [2] [%]	z-score [3, 14]	z-score [3, 15]	z-score [3, 16]	inhibition [4]	fluorescence slope [5]	NADPH fluorescence slope [6]	fluorescence slope [7]	outcome [8]	inhibition [9]	inhibition of aggregation [10]	nuclei count [10] [%]	slope [11]	inhibition [12]	inhibition [13]
CCOC(=O)C1CCN(c2nc3ccccc3nc2C(C#N)C(=O)OC(C)COC)CC1 (configuration not stated)	633	-11.6% (inactive)	-4.7% (inactive)	160	0.378	-0.378	-0.33	-5.81% (inactive)	-0.488 (inactive)	-8.1e-05 (inactive)	0.00472 (inactive)	inactive	6.91% (inactive)	–	–	–	–	–
CCOC(=O)c1ccccc1NC(=O)c1cc2sccc2n1C	740	-42.9% (inactive)	-20.5% (inactive)	101	–	–	–	–	-0.483 (inactive)	1.4e-05 (inactive)	–	–	–	5.5% (inactive)	107	0.00572 (inactive)	-3.63% (inactive)	-15.2% (inactive)
Cc1c(C(=O)OCc2ccccc2)[nH]c2c1C(=O)CC(c1ccco1)C2 (configuration not stated)	721	12.7% (inactive)	-63.1% (inactive)	107	–	–	–	–	-0.569 (inactive)	-1.8e-05 (inactive)	–	–	–	-170% (inactive)	3.7	0.00645 (inactive)	45.4% (inactive)	80.4% (active)
N#Cc1ccc(-c2csc(NC(=O)C3CC3)n2)cc1	718	-9.6% (inactive)	-25.2% (inactive)	116	–	–	–	–	-0.502 (inactive)	-1.9e-05 (inactive)	–	–	–	33.4% (inactive)	93.9	0.00647 (inactive)	-27.3% (inactive)	-86% (inactive)
O=C(CSc1nc2ccccc2s1)Nn1cnnc1	461	-6.2% (inactive)	–	166	-0.815	-1.79	0.477	6.04% (inactive)	-0.439 (inactive)	-7.8e-05 (inactive)	0.00557 (inactive)	inactive	17.1% (inactive)	–	–	–	–	–
COc1ccccc1N1C(=O)c2ccccc2NC1c1ccncc1 (configuration not stated)	427	5.6% (inactive)	-456% (inactive)	163	–	–	–	–	-0.437 (inactive)	-0.000349 (inactive)	–	–	–	-20.4% (inactive)	103	0.00578 (inactive)	-1.3% (inactive)	5.74% (inactive)
CC(C)CNS(=O)(=O)c1ccc(OCC(=O)Nc2ccc3c(c2)OCO3)c(Cl)c1	463	-12.1% (inactive)	-0.6% (inactive)	85.5	–	–	–	–	-0.377 (inactive)	-2e-05 (inactive)	–	–	–	-1.9% (inactive)	81.6	0.00353 (inactive)	6.42% (inactive)	19.3% (inactive)
CCn1c(C)cc(=S)c2ccccc21	587	-5.3% (inactive)	-56.4% (inactive)	90.4	–	–	–	–	-0.611 (inactive)	-2.2e-05 (inactive)	–	–	–	-16.1% (inactive)	105	0.00608 (inactive)	1.4% (inactive)	12.6% (inactive)
COC(=O)CSc1nc2nc(C)cc(C)n2n1	722	-4.5% (inactive)	-33.5% (inactive)	108	–	–	–	–	-0.552 (inactive)	-1.8e-05 (inactive)	–	–	–	0.1% (inactive)	98.6	0.00719 (inactive)	11.7% (inactive)	28.1% (inactive)
c1cn(CC2(Cn3ccnc3)COC2)cn1	793	-6.2% (inactive)	-2.3% (inactive)	105	–	–	–	–	-0.614 (inactive)	-1.1e-05 (inactive)	–	–	–	-13.4% (inactive)	104	0.00589 (inactive)	14.1% (inactive)	17.6% (inactive)
Cc1noc(C(=O)Nc2ccc3c(c2)OCO3)c1Cl	763	0% (inactive)	-40.9% (inactive)	108	–	–	–	–	-0.419 (inactive)	-6.4e-05 (inactive)	–	–	–	-14.1% (inactive)	129	0.00438 (inactive)	-21.3% (inactive)	-27.6% (inactive)
O=C(CCN1C(=O)C2C3C=CC(C3)C2C1=O)NC1CCCc2ccccc21 (configuration not stated)	411	7.3% (inactive)	-138% (inactive)	104	–	–	–	–	-0.441 (inactive)	-1.7e-05 (inactive)	–	–	–	4.3% (inactive)	104	0.00567 (inactive)	10.7% (inactive)	30.7% (inactive)
CCOC(=O)N1CCC(NC(=O)CN2C(=O)CCSc3ccccc32)CC1	807	-8.5% (inactive)	-78% (inactive)	108	–	–	–	–	-0.515 (inactive)	-3.1e-05 (inactive)	–	–	–	5.8% (inactive)	101	0.00644 (inactive)	4.21% (inactive)	1.38% (inactive)
O=C(O)C1C2C=CC3(CN(C4CCCC4)C(=O)C13)O2 (configuration not stated)	521	-3.4% (inactive)	-23.3% (inactive)	97.3	–	–	–	–	-0.546 (inactive)	-1.2e-05 (inactive)	–	–	–	24.1% (inactive)	69.2	0.00708 (inactive)	12.5% (inactive)	38% (inactive)
